Hits are enriched below; roughly 19% of the tested compounds scored in any of these assays.
HT1080 IDH1KD tx: qHTS for induction of synthetic lethality in tumor cells producing 2HG: qHTS for the HT-1080-IDH1KD cell line; HT-1080 IDH1 knockdown viability, ATP luminescence, 48 h; Potency, µM (series often up to 46.1 µM), for the others: at the top dose activity, negative = toxicity, usual class: cytotoxic; 360,000 compounds, 2% hits;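 note: potency is the fitted concentration of half-maximal effect; 0% = DMSO wells and -100% = cell-free medium wells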
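% activity derives from luminescence (CellTiter-Glo), normalised to DMSO and no-cell wells. HT-1080-IDH1KD cells, 750/well, had 48 h compound exposure at 37 °C.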
HT1080-NT tox: qHTS for induction of synthetic lethality in tumor cells producing 2HG: qHTS for the HT-1080-NT fibrosarcoma cell line; HT-1080-NT fibrosarcoma viability, CellTiter-Glo ATP luminescence, 48 h; Potency, µM (titrated, usually from 46.1 µM), without a hit: at the top dose activity, negative = less viability, usual class: cytotoxic; 360,000 compounds, 1.6% hits;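 note: NT is the 2HG producing partner of a matched IDH1 knockdown line; potency is the fitted concentration of half-maximal effect; 0% = DMSO-treated cells and -100% = media-only wells without cells; nearly all actives have a fitted effect of over 55% in size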
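Fibrosarcoma NT cells, 750 per well in 5% FBS RPMI, were exposed to compound for 48 hours. Viability: CellTiter-Glo luminescence.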
IL-1B inflam inh: qHTS for Inhibitors of Inflammasome Signaling: IL-1-beta AlphaLISA Primary Screen; THP-1 LPS/ATP IL-1B secretion, AlphaLISA, 16 h; stronger effect = lower value; activity change, % at 57.5 µM; 360,000 compounds, 4.7% hits; in the data active = activity change below about -50%; inconclusive = mostly about -30% to -49%
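Secreted IL-1B measured by AlphaLISA bead assay after 16 h compound exposure of THP-1 cells; compounds (final up to 57.5 uM) added 1 h before LPS (250 ng/mL) and ATP (1.25 mM) stimulation; lower signal means less secretion.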
DT40 TDP1 CPT: qHTS for Inhibitors of human tyrosyl-DNA phosphodiesterase 1 (TDP1): qHTS in cells in presence of CPT | chicken DT40 Tdp1-/-;hTDP1 cells + 20 nM CPT, ATP luminescence, 48 h | Potency, µM (series often up to 46.2 µM), for inactives: at the top dose activity change, negative = growth inhibition, hits mostly inhibitors | 420,000 compounds, 12% hits | AID 686979, 2013; note: potency is the fitted concentration of half-maximal effect; nearly all actives have a fitted effect of over 55% in size
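Cell growth measured by CellTiter-Glo luminescence after a minimum 48 h, 37 C compound exposure with 20 nM CPT in Tdp1-knockout DT40 cells stably expressing hTDP1, seeded 400/well; qHTS titration format.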
ELG1 DNA repair: qHTS screen for small molecules that inhibit ELG1-dependent DNA repair in human embryonic kidney (HEK293T) cells expressing luciferase-tagged ELG1 | HEK293T ELG1-luciferase reporter, luminescence, 16 h; DNA damage induced by 5-fluorouridine | Potency, µM (titrated, usually from 46.1 µM), without a hit: at the top dose activity change, negative = inhibition, most hits filed as inhibitors | 330,000 compounds, 2.3% hits; note: potency is the fitted concentration of half-maximal effect; nearly all actives have a fitted effect of over 55% in size
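5-Fluorouridine DNA damage + compound/DMSO, 2,000 cells/well, 16 h, 37 °C/5% CO2. ONE-Glo, 30 min RT, luminescence. Readout = decrease in reporter signal.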
TDP1 cell noCPT: qHTS for Inhibitors of human tyrosyl-DNA phosphodiesterase 1 (TDP1): qHTS in cells in absence of CPT. AID 686978, 2013. 420,000 compounds, 15% hits. DT40 Tdp1-/- hTDP1 cells, no CPT, ATP luminescence, 48 h. Potency, µM (highest dose often 46.2 µM), inactives show at the highest dose activity change, negative = growth inhibition, most hits filed as inhibitors; note: potency is the fitted concentration of half-maximal effect; nearly all actives have a fitted effect of over 55% in size
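A cellular qHTS used chicken DT40 cells lacking endogenous Tdp1 but carrying stably transfected human TDP1. Compounds were applied without camptothecin, and cell growth kinetics were judged by ATP-dependent luminescence after ≥48 hr.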
* marks the source's active call; other numbers are inactive results; ? = inconclusive; / = no result given; [ ] = dose if it differs, or a comment. Unless noted, calls come from the whole dose curve; as a rule, active = well fitted curve in the direction sought with a large enough effect; inconclusive = small, poorly fitted or top-dose-only effect, or another doubt; inactive = no such curve, though single readings can be large; an effect the other way counts as inactive or inconclusive. Unless noted, % is set by controls: 0 for no effect and ±100 for the full control effect.

SMILES | HT1080 IDH1KD tx | HT1080-NT tox | IL-1B inflam inh | DT40 TDP1 CPT | ELG1 DNA repair | TDP1 cell noCPT
O=C(c1ccc(Cl)c(Cl)c1)N1CCC(=O)N([C@H](COCc2cccc(C(F)(F)F)c2)Cc2ccccc2)CC1 | ? | ? | -12 | ? | / | ?
Cc1ccc(CN2C(=O)CSCC2(C)C(=O)NCc2ccccc2)cc1 (stereo unspecified) | 12% | 14% | -10 | 21µM* | / | ?
CC1CCc2c(cc(-c3ccccc3)n2-c2ccc(C(=O)NC(C)C)cc2)C1 (stereo unspecified) | / | / | / | ? | / | 21µM*
O=C(O)c1cc(/C=C/C(=O)c2cc(F)ccc2O)c2c(c1)COCO2 | -7% | 0% | -14 | -29% | ? | ?
OC1O[C@H](c2ccc3c(c2)OCO3)[C@H]2CO[C@H](c3ccc4c(c3)OCO4)[C@@H]12 (stereo partly specified) | 0% | 0% | 5 | ? | -23% | 21µM*
O=C(c1cc(S(=O)(=O)N2CCC3(CC2)OCCO3)ccc1F)N1CCCCC1 | 0% | -1% | -60* | -7% | -16% | 13%
Cc1c(C(=O)N(Cc2nccn2C)C(C)C)oc2c(F)cccc12 | -4% | -3% | 42 | ? | -4% | -28%
O=C(COC(=O)/C=C/C(=O)OCC(=O)Nc1ccccc1F)Nc1ccccc1F | -4% | -3% | -82* | ? | 0% | ?
c1ccc(-c2ccc3c(c2)NCCN3)cc1 | -19% | -4% | -75* | ? | 24% | ?
Fc1ccc(Nc2c3c(nc4nncn24)CCC3)cc1 | / | / | / | -6% | / | -22%
C[n+]1ccccc1/C=C/c1cc(Br)ccc1O | -8% | -4% | 19 | -3% | -5% | -3%
CCOC(=O)C1=CCN(S(=O)(=O)c2ccccc2C)C1c1cccc(F)c1 (stereo unspecified) | -18% | 5% | 50 | ? | / | 16µM*
CN1CCN(c2ccc(CNC(=O)C3Cc4c(-c5ccccc5Oc5ccccc5)ccnc4O3)cc2)CC1 (stereo unspecified) | 21µM* | ? | ? | ? | / | ?
O=C(Nc1ccc(C(=O)N2CCC(O)(c3ccc(Cl)c(C(F)(F)F)c3)CC2)cc1)c1ccc(Br)o1 | -8% | -17% | -61* | ? | ? | 18µM*
COc1ccc(NC(=O)CSc2nc(C3CC3)nc3ccccc23)c(OC)c1 | -22% | -1% | -59* | -20% | -17% | 23µM*
O=C(Nc1cccc(F)c1)C1CCCN(S(=O)(=O)c2ccccc2)C1 (stereo unspecified) | -14% | -2% | 2 | 18µM* | ? | ?
COc1ccc(C2C(=O)N(C3CCCCC3)CC(=O)N2CC2COc3ccccc3O2)cc1 (stereo unspecified) | 0% | 6% | -9 | ? | ? | ?
COc1ccc(N2CCN(c3ncnc4onc(C)c34)CC2)cc1 | / | / | / | 21µM* | / | 16µM*
CCOc1ccc(N(CC(=O)NC2CCCCC2)C(=O)CSc2nnc(COc3ccccc3)o2)cc1 | -19% | ? | ? | ? | 18µM* | ?
COc1ccc(NC(=O)C2CCOC(C)(C)C2)cc1 (stereo unspecified) | 7% | 8% | / | 4% | 11% | -2%
COc1ccc(CCN(C)C(=O)c2ccc(COc3ccccc3)o2)cc1OC | -13% | -17% | ? | ? | -29% | ?
CCCCNC(=O)COC(=O)c1c2c(nc3ccccc13)/C(=C/c1cccs1)CC2 | ? | -22% | -27 | 23µM* | ? | ?
CCOC(=O)C1CCN(C(=O)CNC(=O)c2nn(-c3ccc(OC)cc3)c(=O)c3ccccc23)CC1 | -2% | -1% | 0 | ? | ? | ?
COc1ccc(NC(=S)Nc2cc(-c3ccccc3)[nH]n2)cc1Cl | ? | 13µM* | ? | 22µM* | ? | ?
CCOC(=O)N1CCC(NS(=O)(=O)c2ccc3c(c2)oc(=O)n3C)CC1 | 1% | 0% | 18 | -15% | -1% | -15%
SMILES | HT1080 IDH1KD tx | HT1080-NT tox | IL-1B inflam inh | DT40 TDP1 CPT | ELG1 DNA repair | TDP1 cell noCPT
CC(C)CN(C(=O)COC(=O)c1cccnc1Cl)c1c(N)n(Cc2ccccc2)c(=O)[nH]c1=O | 4% | 1% | ? | 10% | 0% | 4%
COc1cc2c(cc1OC)CN(C(=O)CN1C(=O)c3ccc([N+](=O)[O-])cc3C1=O)CC2 | -1% | -3% | 15 | -13% | -3% | -1%
CN1C[C@@H]2C[C@@H](c3cccn3-c3nccs3)N3CCC[C@@]23C1=O | 23% | 14% | -18 | 3% | 8% | -6%
CCOc1ccc(-c2cn3ccccc3n2)cc1[N+](=O)[O-] | 16µM* | 15µM* | 9 | ? | ? | ?
O=C(NCC1CCCC(CNC(=O)N2CCc3ccccc32)C1)N1CCc2ccccc21 (stereo unspecified) | 20µM* | ? | ? | -25% | ? | -27%
CCN(CC(=O)Nc1ccc2c(c1)OCCO2)C(=O)c1cc(Cl)nc2ccccc12 | 0% | -2% | 14 | -5% | -2% | -34%
O=C(COCc1cc(-c2cccs2)on1)N1CCN(c2ccc(F)cc2)CC1 | / | / | / | 18µM* | / | 15µM*
CCCN1CCN(C(=O)c2cc(COc3ccc4ncccc4c3)on2)CC1 | -25% | -19% | -6 | 23µM* | -27% | 9.2µM*
O=C(CNC(=O)c1cc(Cl)cc([N+](=O)[O-])c1)OCC(=O)N1CCCCC1 | -8% | -1% | -74* | -18% | 16% | 0%
CCc1nc2c(OCC(=O)c3ccc(F)cc3)cccn2c1N(C)C(=O)c1ccc(OC)cc1 | 3% | -1% | -12 | -15% | / | -5%
Cc1cc(C)n(-c2nc(NC(C)(C)C)nc(NC(C)(C)C)n2)n1 | 4% | 10% | 14 | 2.1µM* | ? | 1.8µM*
CCOC(=O)N1CCC2CC1c1cc(-c3cccc(OC)c3)ccc12 (stereo unspecified) | -7% | 0% | 26 | ? | / | ?
Cc1occc1C(=O)N1CCN(c2ccc(Cl)c(Cl)c2)CC1 | -17% | 0% | -23 | ? | -11% | 16µM*

Assay outcomes (PubChem BioAssay)
